# Luciferase inh = Photinus pyralis luciferase inhibition; Potency, µM (doses to about 115 µM), most hits filed as inhibitors; P08659; purified P. pyralis luciferase, luminescence, biochemical; actives 2.5% (n = 76,000); note: nearly all actives have a fitted effect of over 65% in size
# Target sequence (P08659 whole entry, looked up): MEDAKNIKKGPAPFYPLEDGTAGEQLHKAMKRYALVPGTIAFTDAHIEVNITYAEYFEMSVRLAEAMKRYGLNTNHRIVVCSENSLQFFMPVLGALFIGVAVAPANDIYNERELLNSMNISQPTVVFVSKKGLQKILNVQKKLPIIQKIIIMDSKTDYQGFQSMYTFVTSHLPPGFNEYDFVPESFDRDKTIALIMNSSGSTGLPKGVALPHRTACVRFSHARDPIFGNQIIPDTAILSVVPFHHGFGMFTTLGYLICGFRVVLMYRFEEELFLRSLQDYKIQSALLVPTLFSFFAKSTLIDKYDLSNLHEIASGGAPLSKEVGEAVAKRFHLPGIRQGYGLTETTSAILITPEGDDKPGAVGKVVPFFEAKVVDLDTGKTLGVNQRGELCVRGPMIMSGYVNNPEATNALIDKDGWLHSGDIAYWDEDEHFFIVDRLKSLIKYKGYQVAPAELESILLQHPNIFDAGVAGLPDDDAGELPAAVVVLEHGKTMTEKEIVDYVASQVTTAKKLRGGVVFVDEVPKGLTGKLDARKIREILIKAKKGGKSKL
#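 Biochemical qHTS: compound (6-point titration) added to 10uM D-luciferin plus 10uM ATP in Tris acetate pH 7.5 buffer with Mg, Tween-20 and BSA, then purified enzyme at 10nM; light output imaged.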
# NPR1 antag = antagonists of human natriuretic peptide receptor Npr1; P16066; HEK293 hNpr1 GloSensor cGMP, ANP-stimulated luminescence; Potency, µM (top dose mostly 46.3 µM), inactives show top-dose activity change, negative = inhibition, hits mostly inhibitors; actives 1.6% (n = 76,000); calls by dose curve; note: nearly all actives have a fitted effect of over 60% in size
#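 HEK293 cells stably expressing human Npr1 and cGMP GloSensor pGS-40F, loaded 2 h with 2% GloSensor reagent, given compound 30 min at room temperature. Luminescence read before and 20 min after 0.1 nM hNppA.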
# HEK293 tox = cytotoxic compounds in HEK 293 cells | HEK 293 viability, ATP luminescence (CellTiter-Glo), 48-72 h | Potency, µM (top dose mostly 115 µM), for inactives: at the top dose activity change, negative = cytotoxicity, most hits filed as inhibitors | actives 6.6% (n = 94,000); note: nearly all actives have a fitted effect of over 60% in size
#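 HEK 293 cells at 250 cells/well were exposed to compounds by pintool transfer for 48 or 72 hr at 37 degree Celsius, 5% CO2. Viability was read as ATP-coupled luminescence with CellTiter-Glo after 10 min at room temperature.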
# NIH3T3 tox = cytotoxic compounds in NIH 3T3 cells; actives 4.3% (n = 94,000); NIH 3T3 viability, CellTiter-Glo ATP luminescence, 48-72 h; AID 1345082; Potency, µM (series often up to 96.7 µM), inactives show at the highest dose activity change, negative = cytotoxicity, hits mostly inhibitors; note: nearly all actives have a fitted effect of over 55% in size
#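 Mouse fibroblast NIH 3T3 cells, 400 per well, received compound via pintool and were incubated for 48 or 72 hr prior to CellTiter-Glo ATP luminescence measurement.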
# Active calls of the source: *; i = inactive; ? = inconclusive; . = no result shown; [ ] = dose if it differs, or a comment. In the library only some 11% were active in any assay of this set; here they are far more common. Unless noted, calls come from the whole dose curve; as a rule, active = well fitted curve in the direction sought with a large enough effect; inconclusive = small, poorly fitted or top-dose-only effect, or another doubt; inactive = no such curve, though single readings can be large; an effect the other way counts as inactive or inconclusive. % is set by controls: 0 for no effect and ±100 for the full control effect; potency is the fitted concentration of half-maximal effect.
SMILES,Luciferase inh,NPR1 antag,HEK293 tox,NIH3T3 tox
Cc1ccc(-c2cc3c(=O)n(CCNC(=O)c4ccc(N(C)C)cc4)ccn3n2)cc1C,i,1%,-3%,i
Cc1cnc(C2CCN(CC3CCCCC3)C2)n1Cc1ccccc1 (stereo not given),.,.,22µM*,20µM*
CC(C)(C)CNC1(Cc2cc(COc3ccccc3)on2)COC1,i,2%[70.6 µM],?,?
COc1ccc(Cl)cc1-c1ccc2c(c1)C(=O)N1CC[C@H](NC(=O)c3cccs3)C[C@H]1C(=O)N2,i,-25%,32µM*,?
O=C(c1ccc(CNc2nccc(-c3cccnc3)n2)cc1)N1CCCCC1,i,-10%,40µM*,50µM*
c1cc(-c2cc(-c3ccncc3)c3cncn3c2)c2cc[nH]c2c1,i,-28%[70.6 µM],89µM*,?
O=C1NC(=NC2CCCC2)C2(CCCN(Cc3ccccc3)C2)N1c1cc(F)cc(F)c1 (stereo not given),.,.,-9%,2%
COCC(=O)N[C@@H]1CN(C2CCCCCC2)CC[C@@H]1CO,.,.,-4%,-15%
CCN(CC)C(=O)CN1C(=O)C2(CCCCC2)C1c1ccccc1 (stereo not given),.,.,-10%,-8%
CCOC(=O)c1cccc(NC(=O)N2CC[C@@H](CC(=O)Nc3ccccc3)[C@@H](CC)C2)c1,i,-1%,-5%,-20%
COc1cccc(-c2cccc(C(=O)N3CCCC3C(=O)NC3CC3)c2)c1 (stereo not given),.,.,?,-15%[138 µM]
Cc1cc(C)c2[nH]c(C(=O)N3CCN(Cc4ccccc4)C(=O)C3C)c(C)c2c1 (stereo not given),i,5%,35µM*,25µM*
O=C1NCN(Cc2ccc(Cl)cc2)C12CCN(Cc1ccc(C(F)(F)F)cc1)CC2,i,-21%,40µM*,?
CC1(C(=O)NCc2cccnc2)CCc2cnc(NCc3ccccc3)nc21 (stereo not given),i,-2%[70.6 µM],-26%[172 µM],35µM*
Cc1nc(N2CCC(NC(=O)c3ccccc3F)CC2)cc(C(F)(F)F)n1,i,-12%,-2%,-8%
CCn1c(=O)c2ccnn2c2ccc(C(=O)NCCCOC(C)C)cc21,i,-9%,?,-11%
O=C(NCc1ccccc1F)C1CCc2nnc(CN[S+](=O)([O-])c3ccccc3Cl)n21 (stereo not given),.,.,-8%,-25%
CCCN1CCN(C(=O)c2ccc(-c3ccc(N4CCCCC4)nc3)cc2)CC1,?,-15%,?,?
CCn1cc(CN(C)C(=O)c2cc(-c3ccc(OC)cc3)cn2CC)c(C)n1,40µM*,?,35µM*,?
Cc1nc(-c2ccc(F)cc2)n(CC(=O)Nc2cccc(Cl)c2)c(=O)c1CCO,i,-18%,?,?
O=C(c1ccccn1)N1C[C@@H]2C[C@H](C1)c1ccc(NS(=O)(=O)Cc3ccccc3)c(=O)n1C2,i,4%,-14%,i
Cc1cccc(C(=O)NC2CCCN(Cc3ccc(-c4cc(C)cc(C)c4)cc3)C2)c1 (stereo not given),.,.,40µM*,?
CN(c1cc(=O)c2ccnc(-c3ccc(O)c(F)c3)c2o1)C1CCOCC1,i,-3%[70.6 µM],-19%[172 µM],8.9µM*
O=C1COc2ccc(-c3cccc(O)c3)nc2CN1CCOc1ccccc1,i,?,100µM*,?
Clc1ccc(-c2cnc([C@@H]3COCCN3Cc3c[nH]c4ccccc34)[nH]2)s1,i,?,71µM*,79µM*
SMILES,Luciferase inh,NPR1 antag,HEK293 tox,NIH3T3 tox
COc1ccccc1OCC(=O)c1ccc2c(c1)N(C(C)C(=O)NCCc1ccccc1)C(=O)CO2 (stereo not given),i,7%,?,?
COC(=O)c1ccc2nc(C[C@@H]3C[C@@H](C(C)C)[C@H](CNC(=O)c4ccccc4)C=C3C)[nH]c2c1,i,-18%,?,?
Cc1ccc(CN2CCCC3(COc4ccccc4C(=O)N3)C2)cc1 (stereo not given),i,-2%[70.6 µM],?,?
CCOC(=O)c1cccc(NC(=O)c2ccc3c(c2)N(CC)C2CCCCCN2C3=O)c1 (stereo not given),i,-24%,?,20µM*
Cn1cccc1CN1CCC2(C1)C(=O)Nc1ccccc12 (stereo not given),i,6%[70.6 µM],?,100µM*
COc1ccc(-n2c(=O)c3c(n2Cc2ccccc2)CN(C(=O)C(C)C)CC3)cc1,i,-8%[70.6 µM],-4%[172 µM],10µM*
CNC(=O)c1cn2cc(-c3cccc(C(F)(F)F)c3)sc2n1,.,.,28µM*,?
O=C(c1ccccc1)N1CCC(C(=O)N2CCC(c3nc4ccncc4[nH]3)C2)CC1 (stereo not given),.,.,i,-5%
COc1ccccc1Nc1ccnc(N2CCCC2C(=O)N2CCOCC2)n1 (stereo not given),.,.,-8%,-25%
O=C(NC1CCN(c2cc(-c3cccs3)[nH]n2)C1)c1ccccc1 (stereo not given),i,3%,?,-26%
COc1ccc(-c2ccc3c(c2)C(=O)N2CCN(C(=O)c4cccc(F)c4)C[C@@H]2C(=O)N3)cc1,?,-7%,?,-31%
COc1cc(CNC(=O)[C@@H]2C[C@@H](c3ccc(F)cc3)N(Cc3ccccc3)C2)cc(OC)c1,i,-5%,?,-26%
Cc1cn2nc(C(=O)N3CCC(NC(=O)c4cccc(N(C)C)c4)CC3)cc2c(=O)[nH]1,35µM*,0%,-12%,-20%
Cn1cnc(S(=O)(=O)N2CCCC(Cc3noc(-c4ccccc4)n3)C2)c1 (stereo not given),35µM*,2%,?,?
COc1ccccc1-c1ccc(CN2CCC(NC(=O)Cc3ccc(F)cc3)C2)cc1 (stereo not given),.,.,40µM*,40µM*
Cc1nn2c(c1-c1ccccc1-c1ccccc1)N(C(=O)Cc1ccc3c(c1)OCO3)CCC2,i,-30%,?,?
CNC(=O)Nc1cccn2nc(-c3ccccc3)nc12,40µM*,-4%,?,?
O=C(NCc1cccnc1)c1cc(-c2ccc(F)cc2)c2nncn2n1,.,.,i,-2%
COc1ccc(F)cc1-c1cccc(C(=O)NCC(=O)NCCc2cccc(F)c2)c1,.,.,40µM*,?
O=C(c1ccc2n[nH]nc2c1)N1CCC2(CC1)Nc1ccccc1NC2=O,i,5%,-29%,-13%
CCOCCCNC(=O)CNC(=O)c1ccc(-c2cnc3ccccc3c2)cc1,.,.,-3%,-34%
COc1ccc2nc([C@H]3CCN(Cc4ccncc4)C3)[nH]c2c1,i,1%[70.6 µM],-31%[172 µM],-15%[138 µM]
Cc1sc2ccn(CC(C)C)c(=O)c2c1C(=O)N1CCCCC1,i,-3%,28µM*,5%
CCN(CC)S(=O)(=O)N(C)CC1CCCN(CCc2ccccc2OC)C1 (stereo not given),i,3%,?,-19%

# High-throughput results from PubChem.
